These results are taken from ChEMBL document CHEMBL1157539, “Thousands of chemical starting points for antimalarial lead identification” (Nature, 2010).

In this assay the test system is Plasmodium falciparum. Put plainly: GSK_TCMDC: Inhibition of Plasmodium falciparum Dd2 in whole red blood cells, using parasite LDH activity as an index of growth. Test compounds present at 2uM. The assay is classed as functional.
Consider `O=C(NCCCCN1CCC(c2c[nH]c3ccccc23)CC1)c1sc(-c2ccc(C(F)(F)F)cc2)nc1CO`, for which the Inhibition worked out at 3%. Molecule `O=C(O)C(F)(F)F.OCC1CCN(Cc2ccc(-c3cccc(-c4nc5cc(F)ccc5[nH]4)c3)cc2)CC1` came in with an Inhibition of 25%. `CC(C)[C@H]1CC[C@H](C)C[C@@H]1OC(=O)N[C@@H](Cc1ccc(O)cc1)C(=O)NC1CCN(Cc2ccc(OCCCN(C)C)cc2)C1` (stereo not given in full) yielded an Inhibition of 64%. Consider `O=C(NC1CCC1)C1CCN(C(c2ccccc2)c2cc(F)cc(F)c2)CC1` (stereo not given), for which the Inhibition came to 72%.

`CCCCCCn1c(Sc2ccc(C#N)c([N+](=O)[O-])c2)nnc1-c1ccccc1` displayed an Inhibition of 41%.

Regarding `Cc1cccc2nc(-c3ccc(-c4cccc(NC(=O)c5cnccc5C(F)(F)F)c4)cc3)[nH]c12`, the Inhibition is 13%. As to `Cc1ccc(N2CCN(CCCCNC(=O)c3ccc(NC(=O)c4ccc(Cl)cc4)cc3)CC2)c(C)c1`, the Inhibition came out at 20%. For the molecule `O=C(/C=C/c1ccc(Cl)cc1)NCCCCCN1CCCC(C(=O)Nc2ccc(Cl)cc2)C1` (stereo not given), the Inhibition is 6%. The same measure for `COc1ccc(-c2cccc(NC(=O)c3cccc(Cl)c3)c2)cc1CN1CCNCC1.O=C(O)C(F)(F)F`: 52%; for `CCCCCc1ccc(N2C(N)=NC(N)=NC2(C)C)cc1.Cl`: 1%; for `COc1ccc(CN2CCC(CNCCc3c(Cl)cccc3Cl)CC2)cc1.O=C(O)C(F)(F)F`: 69%. The same measure for `O=[N+]([O-])c1ccc(C=NNc2nc(Nc3ccccc3)nc(Nc3ccccc3)n2)o1`: 61%. The value for `COc1cc2ncnc(Nc3ccc(Br)c(Cl)c3)c2cc1OC.Cl` was 15%. `COc1c(C2CCN(CCCCNC(=O)c3ccc(-c4ccc(C(F)(F)F)cc4)c(C(=O)OC(C)C)c3)CC2)ccc2c1CCCC2` registered an Inhibition of 30%. The molecule `Cc1cccc2nc(-c3ccc(-c4ccc(CN5CC(C)OC(C)C5)cc4)cc3)[nH]c12.O=C(O)C(F)(F)F` (stereo not given) returned an Inhibition of 96%. On to `COc1ccc(CNCC(C)(C)c2nc(-c3ccc(Cl)c(O)c3)c(-c3ccncc3)[nH]2)cc1.Cl`, for which the Inhibition is 99%. The same measure for `Cc1cccc2nc(-c3ccc(-c4cccc(CN5CCCC(N)C5)c4)s3)[nH]c12.O=C(O)C(F)(F)F` (stereo not given): 94%; for `CCc1nc(N)nc(N)c1-c1ccc(F)c(F)c1`: 0%; for `Cc1ccc(NC(=O)c2ccc(CN3CCCN(Cc4cccc(Cl)c4)CC3)cc2)cc1C.O=C(O)C(F)(F)F`: 18%. With `Cc1nc2nc(N)nc(N)c2c(C)c1Cc1ccc(C(F)(F)F)cc1.Cl`, the Inhibition turned out to be 22%. The same measure for `Cc1cccc2nc(-c3ccc(-c4ccc(CN5CCC(N)C5)cc4)s3)[nH]c12.O=C(O)C(F)(F)F` (stereo not given): 98%; for `CN(C)Cc1ccc(-c2ccc3c(Nc4ccc(Oc5ccccn5)cc4)ccnc3c2)o1`: 100%. The same measure for `Cc1cccc2nc(-c3cccc(-c4ccc(NC(=O)c5ccc(=O)[nH]n5)cc4)c3)[nH]c12`: 27%; for `CCCN(c1ccc(C(F)(F)F)cc1[N+](=O)[O-])S(=O)(=O)C(c1ccccc1)c1ccc(C(F)(F)F)cc1[N+](=O)[O-]` (stereo not given): 49%.

Consider `COC(=O)c1sc(-c2ccc(Cl)cc2)cc1N(CCCN1CCC(N2CCCCC2)CC1)S(=O)(=O)c1ccc(C)cc1`, for which the Inhibition is recorded as 86%. The same measure for `O=C(Nc1ccc(Br)cc1)c1cc(Br)ccc1NS(=O)(=O)c1ccc(C(F)(F)F)cc1`: 56%. On to `O=C(Nc1ccnc(N2CCCN(Cc3cccc(O)c3)CC2)c1)c1ccc(F)cc1.O=C(O)C(F)(F)F`, for which the Inhibition was determined as 3%. The same measure for `CCCOc1cc(O)c(-c2[nH]nc(C)c2Oc2ccccc2)cc1CC`: 46%. The same measure for `CN(C)Cc1ccc(CN2CCN(CCOc3ccc(-c4ccc(Cl)cc4)cc3)CC2)o1`: 21%; for `O=C(O)C(F)(F)F.O=S(=O)(NCCN1CCCC1)c1ccc(-c2cccc(CNCc3ccsc3)c2)s1`: 43%.

`COc1cc2nc(N3CCC(CNC(=O)c4ccc(-c5ccc(C(=O)N(C)C)cc5OCCN(C)C)cc4)CC3)nc(N)c2cc1OC` showed an Inhibition of 0%. Molecule `CC(C)(C)OC(=O)NCc1ccc(Nc2nnc(-c3cccc(C(=O)NCc4cc(C(F)(F)F)cc(C(F)(F)F)c4)c3)o2)cc1` registered an Inhibition of 13%. With `O=C(Nc1cccc(Cl)c1)c1cnc(N2CCN(c3ccncc3)CC2)c(Cl)c1.O=C(O)C(F)(F)F`, the Inhibition is reported as 97%. The same measure for `Clc1cccc(CNc2nc(NCCc3c[nH]cn3)nc(NC3CCCCC3)n2)c1`: 0%; for `CCN(CC)CCn1c(=N)n(CC(O)c2ccc(Cl)c(Cl)c2)c2ccccc21.Cl` (stereo not given): 88%.
